Screening results (PubChem BioAssay)
An excerpt weighted towards active compounds, which were near 1.8% of everything screened.
Mcl1 Noxa PPI: Mcl-1/Noxa interaction inhibition; Q07820; TR-FRET Mcl-1/Noxa peptide binding, 2 h; inhibition, % at 21.7 µM; 220,000 tested, 1.5% active; AID 1022;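 active = compounds that cut the protein-peptide binding signal by more than 50% relative to plate controls in a single-dose test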;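 note: His-tagged Mcl-1 with rhodamine Noxa BH3 peptide and terbium anti-His antibody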
Mcl-1 Bim block: human Bim-Mcl-1 interaction inhibition | 190,000 tested, 0.1% active | Bead-based flow cytometry, Bim peptide-Mcl-1 binding | inhibition, % at 10 µM | Q07820; in the data active = inhibition above about 40%
TLR4-MyD88 BLA: blocks binding of human TLR4 to MyD88; AID 861; HeLa CL3-4 TLR4/MyD88 BLA complementation, FRET ratio; 200,000 tested, 0.18% active; O00206+Q99836; inhibition, % at 8.4 µM; in the data active = inhibition above about 25%
Target sequence (O00206 whole entry, looked up): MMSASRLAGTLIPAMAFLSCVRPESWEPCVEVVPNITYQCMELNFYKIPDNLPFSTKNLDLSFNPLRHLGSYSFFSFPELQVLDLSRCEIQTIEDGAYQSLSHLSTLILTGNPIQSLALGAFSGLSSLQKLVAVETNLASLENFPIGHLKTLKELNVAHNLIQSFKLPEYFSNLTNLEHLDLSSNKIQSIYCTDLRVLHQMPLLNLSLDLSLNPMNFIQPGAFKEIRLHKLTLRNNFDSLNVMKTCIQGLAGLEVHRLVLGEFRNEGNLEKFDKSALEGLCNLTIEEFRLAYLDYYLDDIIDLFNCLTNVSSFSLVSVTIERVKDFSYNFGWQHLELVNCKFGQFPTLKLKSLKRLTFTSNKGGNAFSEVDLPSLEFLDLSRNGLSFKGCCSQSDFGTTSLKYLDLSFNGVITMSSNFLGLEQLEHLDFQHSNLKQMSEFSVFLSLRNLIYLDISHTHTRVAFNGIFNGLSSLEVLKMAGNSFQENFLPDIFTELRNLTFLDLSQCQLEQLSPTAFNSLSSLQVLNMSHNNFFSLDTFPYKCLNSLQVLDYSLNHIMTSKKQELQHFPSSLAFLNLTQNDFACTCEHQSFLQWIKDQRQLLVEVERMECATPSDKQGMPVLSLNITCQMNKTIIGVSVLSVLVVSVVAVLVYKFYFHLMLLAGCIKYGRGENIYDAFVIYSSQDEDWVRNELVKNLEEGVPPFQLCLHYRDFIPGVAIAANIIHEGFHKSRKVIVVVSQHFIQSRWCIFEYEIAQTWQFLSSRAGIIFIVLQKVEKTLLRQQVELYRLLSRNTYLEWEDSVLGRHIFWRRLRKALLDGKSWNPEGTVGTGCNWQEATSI
Target sequence (Q99836 whole entry, looked up): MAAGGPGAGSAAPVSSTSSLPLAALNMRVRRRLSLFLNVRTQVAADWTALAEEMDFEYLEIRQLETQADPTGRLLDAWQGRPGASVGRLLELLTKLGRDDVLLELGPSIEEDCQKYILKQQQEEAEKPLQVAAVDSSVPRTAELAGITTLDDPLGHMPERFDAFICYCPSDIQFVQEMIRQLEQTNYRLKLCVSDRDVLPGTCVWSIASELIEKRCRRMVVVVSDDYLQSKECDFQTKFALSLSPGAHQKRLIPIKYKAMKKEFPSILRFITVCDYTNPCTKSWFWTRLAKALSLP
TLR9-MyD88 block: inhibitors of human TLR9-MyD88 binding | inhibition, % at 4.98 µM | Q9NR96+Q99836 | CHO BLA complementation TLR9-MyD88, CCF4 FRET ratio | 340,000 tested, 0.21% active;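 active = inhibition above the mean over all tested compounds plus 3 SD, cut at about 21% in these data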
NOD2-RIPK2 inh: NOD2-RIPK2 protein interaction inhibition; O43353; CHO BLA complementation NOD2-RIPK2, CCF4 ratio; inhibition, % at 4.98 µM; 360,000 tested, 0.38% active; in the data active = inhibition above about 21%
Mcl1-Bid inh: disrupts binding of human Mcl-1 to Bid peptide; Q07820; TR-FRET Mcl-1/Bid-Dy647 peptide binding, 1536-well; inhibition, % at 21.7 µM; 220,000 tested, 0.97% active;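 active = compounds that cut the binding signal by more than half at the single screening dose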;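 note: His-tagged Mcl-1 with europium anti-His antibody binding Bid BH3 peptide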
Hits are given with their value; – = inactive; · = no result given; ! = repeats disagree.

SMILES	Mcl1 Noxa PPI	Mcl-1 Bim block	TLR4-MyD88 BLA	TLR9-MyD88 block	NOD2-RIPK2 inh	Mcl1-Bid inh
Cc1ccc(C)c2sc(NC(=O)c3ccc(N4C(=O)CCC4=O)cc3)nc12	–	–	–	–	–	–
CCOC(=O)c1cc2occc2n1CC(=O)NC1CCCCC1C (stereo not drawn)	–	–	–	–	–	99
CCNc1ccccc(C(=O)/C=C/c2ccc3c(c2)OCO3)c1=O	70	–	–	–	–	–
O=C1/C(=C/c2ccccn2)SC(=S)N1c1ccc(O)cc1	77.2	·	·	–	–	–
CCN(CC)S(=O)(=O)c1cc([N+](=O)[O-])ccc1N=Nc1c(O)[nH]c2ccccc12	–	–	–	–	–	51
O=C(Cn1c(NCCO)nc2ccccc21)NCC1CCCO1 (stereo not drawn)	–	–	–	–	–	–
N#Cc1c(-c2cccnc2)cc(-c2ccccc2)nc1N	–	·	·	·	–	–
Cc1cc(C(=O)O)ccc1-c1ccc(/C=C2\NC(=O)N(Cc3ccccc3Cl)C2=O)o1	61	–	–	–	–	–
Cc1nc(C)c(/C(O)=C\c2nc3ccc([N+](=O)[O-])cc3oc2=O)o1	–	·	·	·	–	–
COc1ccc(-c2ccc(C(=O)O)o2)c([N+](=O)[O-])c1	–	–	–	–	–	–
COc1ccc(C(=O)NCc2nnc(SCC(=O)N3CCCC3)o2)cc1OC	·	·	·	–	–	·
Cc1ccc2nc(C)c(Cl)c(=O)n2c1	–	–	–	–	–	–
Nc1nc2nc(SCC(=O)N3CCCc4ccccc43)[nH]c2c(=O)[nH]1	59	–	–	·	·	–
CC(C(=O)Nc1ccc([N+](=O)[O-])cc1)N1CCN(C/C=C/c2ccccc2)CC1 (stereo not drawn)	–	41	–	–	–	–
O=C(C1=C[C@@H](c2ccc(C(F)(F)F)cc2)C[C@@H](OCc2ccc(CO)cc2)O1)N1CCN(Cc2ccccc2)CC1	81	–	–	–	–	–
c1coc(-c2nc3c4c5c(sc4ncn3n2)CCCC5)c1	–	–	–	–	–	97
C/C=C/C=C/[C@H]1Cc2cc(O)cc(O)c2O1	56	·	·	·	·	–
CCOc1ccccc1/C=N/NC(=O)c1nnn(-c2nonc2N)c1CN1CCCCCC1	·	·	·	–	–	·
O=C(NCCc1ccccc1)c1ccc(NC(=O)C2CC2)cc1	·	·	·	–	–	·
CCOC(=O)c1c(C)oc2c1cc(O)c1ccccc12	–	–	–	–	–	–
CCN1C[C@@H]2[C@@H]3C(=O)N(Cc4ccccc4)C(=O)[C@@H]3[C@](C)(C1=O)N2C(=O)c1ccc(Cl)c(Cl)c1	·	·	·	–	–	·
O=C(COC(=O)c1cccc(S(=O)(=O)NCc2ccccc2)c1)NC1CC1	·	·	·	–	–	·
O=C1N=C(C=c2ccc(=Cc3[nH]c(=O)[nH]c3O)cc2)C(=O)N1	–	·	·	·	·	–
CC1OC(OCC2OC(Oc3c(-c4ccc(O)cc4)oc4cc(O)cc(O)c4c3=O)C(O)C(O)C2O)C(O)C(O)C1O (stereo not drawn)	54	–	–	–	–	–
CCc1nnc(NS(=O)(=O)c2ccc(NC(=S)NC(=O)/C=C/c3ccc(OC)cc3)cc2)s1	–	–	–	–	–	–
SMILES	Mcl1 Noxa PPI	Mcl-1 Bim block	TLR4-MyD88 BLA	TLR9-MyD88 block	NOD2-RIPK2 inh	Mcl1-Bid inh
O=C1C=C(c2cnc3ccccc3c2)C[C@@H](c2ccc3c(c2)OCO3)C1	·	·	·	–	–	·
O=C(O)CCCN1C(=O)/C(=C/C=C/c2ccco2)SC1=S	94	·	·	–	–	–
CCOC(=O)c1c(C)oc2c1c1c(c3ccccc32)OCN(CCCC(=O)O)C1	53	·	·	–	–	–
COc1ccc(Cl)cc1NC(=O)C(C)N1CCN(C/C=C/c2ccccc2)CC1 (stereo not drawn)	–	–	–	–	–	51
Cc1ccc(-c2cc(C(=O)O)c3cc(Br)ccc3n2)o1	93	–	–	–	–	–
O=C(COc1ncnc2cc([N+](=O)[O-])ccc12)NCc1ccc2c(c1)OCO2	60	–	–	–	–	–
Cc1ccc(-c2cc(C(=O)NC3=NCCS3)c3cc(Br)ccc3n2)o1	102	–	–	·	·	51
Cc1ccc(C)n1CCN1CCN(C(=O)CC#N)CC1	–	–	–	–	–	–
COC(=O)c1ccc(/C=C/C(=O)OCC(=O)Nc2sccc2C(N)=O)cc1	·	·	·	–	–	·
Cc1ccc(S(=O)(=O)/N=C(\CN2CCOCC2)N2CCCC2)cc1	–	–	–	–	–	–
CC1COC(Cn2c3ccccc3c3ccccc32)O1 (stereo not drawn)	–	·	·	–	–	60.6
CN1C(=O)/C(=C/c2ccc(-c3ccccc3[N+](=O)[O-])o2)SC1=Nc1ccc(Cl)c(C(=O)O)c1	108	47	–	–	–	–
O=C(N/N=C/c1c(O)n(-c2ccccc2Cl)c(=O)c2ccccc12)c1cccnc1	55	–	–	–	–	–
Nc1ccc(NC(=O)c2ccc(C(=O)Nc3ccc(N)cc3)cc2)cc1	–	·	·	–	–	62
CCN(CC)C(=O)C1=C(C)N(Cc2ccc(F)cc2)C(=O)C(CC(=O)NCC2CCCCC2)C1 (stereo not drawn)	·	·	·	–	–	·
O=C(CSc1nnc(SCc2ccccc2)s1)N/N=C/C=C\c1ccco1	54	–	–	–	–	–
O=C(O)CCc1ccc(-c2ccc(Cl)cc2)o1	–	–	–	–	–	95
CCOC(=O)c1sc2nc(C(C)C)c3c(c2c1N)CCC3	–	–	–	–	–	–
Cc1nc(NC(=O)c2ccccc2)sc1-c1csc(NCc2ccco2)n1	61	–	–	–	–	–
Cc1c(N2C(=O)c3cccc4cccc(c34)C2=O)cnn1C	–	·	·	–	–	–
CC(C)CNS(=O)(=O)c1ccc(Br)cc1N1CCC[C@@H]1CO	·	·	·	–	–	·
CN1CCN(c2ccccc2NC(=O)c2ccc(-c3ccc(Cl)cc3Cl)o2)CC1	65	–	–	–	–	–
Cc1ccc(NC(=O)c2cc(S(=O)(=O)NCCC3=CCCCC3)ccc2F)cc1F	–	68	–	–	–	–
O=C(Cn1nc(C(=O)O)c2ccccc2c1=O)Nc1ccc2c(c1)C(=O)c1ccccc1C2=O	80	·	·	·	·	75
O=[N+]([O-])c1ccccc1Oc1ccc(S(=O)(=O)N2CCOCC2)cc1	·	·	·	–	–	·
SMILES	Mcl1 Noxa PPI	Mcl-1 Bim block	TLR4-MyD88 BLA	TLR9-MyD88 block	NOD2-RIPK2 inh	Mcl1-Bid inh
COC(=O)C1=C(C)N(Cc2ccco2)C(=O)/C1=C\c1ccc(N(C)C)cc1	54	–	–	–	–	–
CC(/C=N\Nc1nnc2c(n1)[nH]c1c(C)cccc12)=C\c1ccco1	87	–	–	–	–	78
CC(=O)c1cccc(NC(=O)Nc2ccc(C(=O)N3CCCC3)cc2)c1	–	–	–	–	–	–
Cc1sc(-n2c(C)cc(/C=C3\SC(=S)NC3=O)c2C)c(C#N)c1C	75	–	–	–	–	–
Cc1ccc(-c2cc(C(=O)NN3CCOCC3)c3cc(Br)ccc3n2)o1	57	–	–	–	–	–
O=C(CN1CCN(c2ccccn2)CC1)N1c2ccccc2Sc2ccc(C(F)(F)F)cc21	–	–	–	–	–	–
